Reference: PubChem BioAssay (EPA / NIEHS)
Several values for one entry are separate records, joined by “and”; a condition that tells them apart may be missing. Equal values may be shown once. Where a structure was tested more than once in an assay, its records may differ in their call. Activity calls are given as the source filed them. Rule for the calls: active = hit-call score of the fitted dose curve at least 0.9, where 1 is the maximum; inactive = score below 0.9.

Experiments:
[1] = BSK_CASM3C_SRB: Viability Assessment in the BioMAP Diversity Plus: CASM3C Assay (AID 2283050); details: primary human coronary artery smooth muscle cells;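 note: total protein by SRB staining as cytotoxicity measure in parallel cultures; cells exposed to compound for 24 h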
[2] = read-out: Thrombomodulin, THBD (gene 7056); assay: BSK_CASM3C_Thrombomodulin: BioMAP Diversity Plus: CASM3C Assay for Thrombomodulin Biomarker Activity (AID 2283051); details: primary human coronary artery smooth muscle cells; actives raise or lower the signal;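 note: thrombomodulin protein level measured by ELISA 24 h after dosing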
[3] = read-out: Tissue Factor, F3 (gene 2152); assay: BSK_CASM3C_TissueFactor: BioMAP Diversity Plus: CASM3C Assay for Tissue Factor Biomarker Activity (AID 2283052); details: primary human coronary artery smooth muscle cells; actives raise or lower the signal;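 note: cell surface tissue factor protein level read by ELISA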
[4] = read-out: Interferon-gamma inducible Protein 10 (IP10), CXCL10 (gene 3627); assay: BSK_hDFCGF_IP10: BioMAP Diversity Plus: hDFCGF Assay for Interferon-gamma inducible Protein 10 (IP10) Biomarker Activity (AID 2283053); details: primary human foreskin fibroblasts; actives raise or lower the signal
Procedure, shortened: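 Primary foreskin fibroblasts, human; 24 h compound exposure; IP-10 by ELISA; bidirectional fit vs DMSO.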

[5] = read-out: Urokinase-type plasminogen activator receptor (uPAR), PLAUR (gene 5329); assay: BSK_CASM3C_uPAR: BioMAP Diversity Plus: CASM3C Assay for Urokinase-type plasminogen activator receptor (uPAR) Biomarker Activity (AID 2283054); details: primary human coronary artery smooth muscle cells; actives raise or lower the signal;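 note: cell-surface uPAR protein level quantified by ELISA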
[6] = read-out: Vascular cell adhesion molecule 1 (VCAM1), VCAM1 (gene 7412); assay: BSK_CASM3C_VCAM1: BioMAP Diversity Plus: CASM3C Assay for Vascular cell adhesion molecule 1 (VCAM1) Biomarker Activity (AID 2283055); details: primary human coronary artery smooth muscle cells; actives raise or lower the signal;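 note: VCAM-1 protein level quantified by ELISA on the cells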
[7] = read-out: Epidermal growth factor receptor (EGFR), EGFR (gene 1956); assay: BSK_hDFCGF_EGFR: BioMAP Diversity Plus: hDFCGF Assay for Epidermal growth factor receptor (EGFR) Biomarker Activity (AID 2283057); details: primary human foreskin fibroblasts; actives raise or lower the signal
Procedure, shortened: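 hDFCGF system, primary human foreskin fibroblasts; compound 24 h; EGFR measured by ELISA; DMSO = negative control/baseline; bidirectional fitting.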

[8] = read-out: Interleukin-8 (IL8), CXCL8 (gene 3576); assay: BSK_hDFCGF_IL8: BioMAP Diversity Plus: hDFCGF Assay for Interleukin-8 (IL8) Biomarker Activity (AID 2283058); details: primary human foreskin fibroblasts; actives raise or lower the signal
Procedure, shortened: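 IL-8 levels read by ELISA at 24 hours after dosing human skin fibroblast cultures. Parallel SRB staining assessed overt cytotoxicity, and gain or loss of signal was fitted against DMSO control.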

[9] = BSK_hDFCGF_Proliferation: Cell Proliferation Assessment in the BioMAP Diversity Plus: hDFCGF Assay (AID 2283059); details: primary human foreskin fibroblasts;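 note: curves fitted for both rise and fall of signal versus DMSO baseline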
Procedure, shortened: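 Primary human foreskin fibroblasts, sub-confluent; […]; 10% TCA fix, 0.1% SRB stain, A560 total protein. Gain/loss fitted bidirectionally vs DMSO control.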

[10] = read-out: Macrophage colony-stimulating factor (MCSF), CSF1 (gene 1435); assay: BSK_hDFCGF_MCSF: BioMAP Diversity Plus: hDFCGF Assay for Macrophage colony-stimulating factor (MCSF) Biomarker Activity (AID 2283060); details: primary human foreskin fibroblasts; actives raise or lower the signal
Procedure, shortened: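 M-CSF levels read by ELISA at 24 h post-dosing in human skin fibroblasts. Parallel cultures stained with SRB assessed cytotoxicity at the same time point; response fitted in both directions against the DMSO baseline.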

[11] = BSK_hDFCGF_SRB: Viability Assessment in the BioMAP Diversity Plus: hDFCGF Assay (AID 2283061); details: primary human foreskin fibroblasts;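 note: cells exposed to compound for 24 h before the read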
Procedure, shortened: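 Viability was read as total protein: after 10% TCA fixation, wells were stained with 0.1% sulforhodamine B and read at 560 nm. Primary human foreskin fibroblasts were dosed for 24 h, with bidirectional fitting versus DMSO.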

[12] = read-out: TIMP metallopeptidase inhibitor 1 (TIMP1), TIMP1 (gene 7076); assay: BSK_hDFCGF_TIMP1: BioMAP Diversity Plus: hDFCGF Assay for TIMP metallopeptidase inhibitor 1 (TIMP1) Biomarker Activity (AID 2283062); details: primary human foreskin fibroblasts; actives raise or lower the signal
Procedure, shortened: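 TIMP-1 measured by ELISA 24 h after chemical dosing of primary human skin fibroblasts, with gain or loss fitted relative to DMSO. Parallel SRB staining (560 nm) monitored overt cytotoxicity.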

[13] = read-out: Monokine induced gamma interferon (MIG), CXCL9 (gene 4283); assay: BSK_hDFCGF_MIG: BioMAP Diversity Plus: hDFCGF Assay for Monokine induced gamma interferon (MIG) Biomarker Activity (AID 2283063); details: primary human foreskin fibroblasts; actives raise or lower the signal
Procedure, shortened: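 Human primary foreskin fibroblasts in the hDFCGF system, exposed to test chemical for 24 h; MIG measured by ELISA. Bidirectional curve fitting against DMSO negative control as activity baseline.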

[14] = read-out: Matrix Metallopeptidase 1 (MMP1), MMP1 (gene 4312); assay: BSK_hDFCGF_MMP1: BioMAP Diversity Plus: hDFCGF Assay for Matrix Metallopeptidase 1 (MMP1) Biomarker Activity (AID 2283064); details: primary human foreskin fibroblasts; actives raise or lower the signal
Procedure, shortened: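 Primary human foreskin fibroblasts exposed to chemicals for 24 h; MMP1 measured by ELISA. Cytotoxicity tracked by SRB staining in parallel cultures; bidirectional fit relative to DMSO.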

[15] = read-out: Vascular cell adhesion molecule 1 (VCAM1), VCAM1 (gene 7412); assay: BSK_hDFCGF_VCAM1: BioMAP Diversity Plus: hDFCGF Assay for Vascular cell adhesion molecule 1 (VCAM1) Biomarker Activity (AID 2283065); details: primary human foreskin fibroblasts; actives raise or lower the signal;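 for AC50: VCAM-1 protein level quantified by ELISA after 24 h chemical exposure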
Procedure, shortened: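 ELISA readout of VCAM-1 on human dermal fibroblast primary cultures, 24 h after chemical exposure. Gain or loss of signal fitted in both directions against DMSO baseline.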

[16] = read-out: Plasminogen activator inhibitor-1 (PAI1), SERPINE1 (gene 5054); assay: BSK_hDFCGF_PAI1: BioMAP Diversity Plus: hDFCGF Assay for Plasminogen activator inhibitor-1 (PAI1) Biomarker Activity (AID 2283066); details: primary human foreskin fibroblasts; actives raise or lower the signal
Procedure, shortened: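 Primary dermal fibroblasts (human foreskin), hDFCGF system; compound 24 h; PAI-1 by ELISA; bidirectional fit vs DMSO control.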

[17] = read-out: Intercellular Adhesion Molecule 1 (ICAM1), ICAM1 (gene 3383); assay: BSK_KF3CT_ICAM1: BioMAP Diversity Plus: KF3CT Assay for Intercellular Adhesion Molecule 1 (ICAM1) Biomarker Activity (AID 2283067); details: primary human keratinocytes with fibroblasts; actives raise or lower the signal
Procedure, shortened: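 Cell-surface ICAM-1 was measured by ELISA 24 h after dosing primary human skin keratinocytes co-cultured with fibroblasts. Parallel SRB staining tracked overt cytotoxicity. Gain or loss of signal was fitted relative to DMSO.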

[18] = read-out: Interferon-gamma inducible Protein 10 (IP10), CXCL10 (gene 3627); assay: BSK_KF3CT_IP10: BioMAP Diversity Plus: KF3CT Assay for Interferon-gamma inducible Protein 10 (IP10) Biomarker Activity (AID 2283068); details: primary human keratinocytes with fibroblasts; actives raise or lower the signal
Procedure, shortened: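 In a primary skin co-culture of keratinocytes and fibroblasts, IP-10 is quantified by ELISA at 24 h after dosing. SRB staining of parallel wells monitors overt toxicity. Curves are fitted both directions against DMSO.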

[19] = BSK_KF3CT_SRB: Viability Assessment in the BioMAP Diversity Plus: KF3CT Assay (AID 2283069); details: primary human keratinocytes with fibroblasts;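 note: total protein by sulforhodamine B staining as a cytotoxicity measure; read 24 h after compound addition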
Procedure, shortened: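 Human keratinocyte and foreskin fibroblast co-culture exposed to chemical for 24 h. Total protein measured in parallel cultures by 0.1% sulforhodamine B staining after 10% TCA fixation, read at 560 nm; bidirectional fit relative to DMSO.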

[20] = read-out: Collagen III, COL3A1 (gene 1281); assay: BSK_hDFCGF_CollagenIII: BioMAP Diversity Plus: hDFCGF Assay for Collagen III Biomarker Activity (AID 2283056); details: primary human foreskin fibroblasts; actives raise or lower the signal
Procedure, shortened: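 ELISA readout of Collagen III in human dermal (foreskin) fibroblasts, taken 24 h post-treatment. Gain or loss relative to DMSO vehicle fitted in both directions.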

Measured: AC50

FC(F)(I)C(F)(F)C(F)(F)C(F)(F)I
active: [1] 43.5 µM and 47.2 µM and 48.7 µM | [3] 30 µM and 40.4 µM | [4] 47.9 µM and 55.1 µM and 58.4 µM | [5] 47.2 µM and 43.9 µM and 54.4 µM | [6] 45.7 µM and 45.6 µM and 47.9 µM | [8] 53.7 µM and 54.7 µM and 56.5 µM | [9] 48.7 µM and 45.5 µM and 43.3 µM | [10] 51.1 µM and 47.7 µM and 58.5 µM | [11] 46.3 µM and 52.7 µM and 54 µM | [12] 45.3 µM and 46.7 µM and 47.2 µM | [13] 50.1 µM and 46 µM and 54.4 µM | [14] 56.1 µM and 47.6 µM and 46.9 µM | [15] 50.3 µM and 57.2 µM and 46.4 µM | [16] 45.1 µM and 50.2 µM and 44.9 µM | [17] 45.5 µM and 46.4 µM and 46.6 µM | [18] 52.2 µM and 58.4 µM and 56.6 µM | [19] 52.6 µM and 51.1 µM and 58.7 µM
inactive: [2] | [3] | [7]

COC(=O)CCC(F)(F)C(F)(F)C(F)(F)C(F)(F)F
active: [11] 30 µM
inactive: [1] | [2] | [3] | [4] | [5] | [6] | [20] | [7] | [8] | [9] | [10] | [11] | [12] | [13] | [14] | [15] | [16] | [17] | [18] | [19]

CCO[Si](CCC(F)(F)C(F)(F)C(F)(F)C(F)(F)C(F)(F)C(F)(F)F)(OCC)OCC
active: [3] 1.58 µM
inactive: [1] | [2] | [3] | [4] | [5] | [6] | [7] | [8] | [9] | [10] | [11] | [12] | [13] | [14] | [15] | [16] | [18] | [19]

CC(=O)Nc1ccc(N=Nc2cc(C)ccc2O)cc1
active: [4] 34.1 µM | [6] 9.54 µM | [9] 20 µM | [10] 30.8 µM | [13] 33.8 µM | [14] 31 µM | [15] 30.2 µM | [17] 20 µM | [18] 34 µM
inactive: all other assays above

OCCCC(F)(F)C(F)(F)C(F)(F)C(F)(F)C(F)(F)C(F)(F)C(F)(F)F
active: [1] 22.6 µM and 25.1 µM | [3] 20.8 µM | [4] 11.8 µM and 14 µM | [5] 24.5 µM and 45 µM | [6] 26.2 µM and 41.2 µM | [7] 9.95 µM | [8] 17.8 µM and 20.8 µM | [9] 6.74 µM and 7.22 µM | [10] 15.6 µM and 16.6 µM | [11] 18.3 µM and 17.2 µM | [12] 14.6 µM and 14.4 µM | [13] 16.3 µM and 14.6 µM | [14] 13 µM and 15 µM | [15] 11 µM and 9.2 µM | [16] 15.3 µM and 14.9 µM | [18] 23.9 µM and 49.7 µM | [19] 24.2 µM and 49 µM
inactive: [2] | [3] | [7]
